Sampled rows, rich in hits. Any-hit rate of the full collection: about 1.8%.
RAD52 inh = RAD52 (human) annealing inhibition; 0.46% of 360,000 active; recombinant RAD52 DNA annealing, FRET fluorescence; inhibition, % at 18.7 µM;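 active means every replicate showing at least 50% inhibition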
GSIS activator = GLuc luminescence reporter in INS-1E cells, primary screen for activators of glucose-dependent secretion of insulin | activation, % at 16.6 µM | INS-1E GLuc reporter insulin secretion, 2-3 h | 0.61% of 370,000 active;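 active means lowest replicate activation of at least 40%, so every replicate reaches that level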
RAD54 inh = blocks human RAD54 Holliday junction branch migration; inhibition, % at 10.4 µM; AID 602329; Q92698; FAM/BHQ fluorescence; 0.14% of 360,000 active;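 active means mean normalized replicate activity at least 40 and at least half of replicates scoring 40 or more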;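 further: inhibitors cause a drop in the FAM fluorescence signal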
Target sequence (Q92698 whole entry, looked up): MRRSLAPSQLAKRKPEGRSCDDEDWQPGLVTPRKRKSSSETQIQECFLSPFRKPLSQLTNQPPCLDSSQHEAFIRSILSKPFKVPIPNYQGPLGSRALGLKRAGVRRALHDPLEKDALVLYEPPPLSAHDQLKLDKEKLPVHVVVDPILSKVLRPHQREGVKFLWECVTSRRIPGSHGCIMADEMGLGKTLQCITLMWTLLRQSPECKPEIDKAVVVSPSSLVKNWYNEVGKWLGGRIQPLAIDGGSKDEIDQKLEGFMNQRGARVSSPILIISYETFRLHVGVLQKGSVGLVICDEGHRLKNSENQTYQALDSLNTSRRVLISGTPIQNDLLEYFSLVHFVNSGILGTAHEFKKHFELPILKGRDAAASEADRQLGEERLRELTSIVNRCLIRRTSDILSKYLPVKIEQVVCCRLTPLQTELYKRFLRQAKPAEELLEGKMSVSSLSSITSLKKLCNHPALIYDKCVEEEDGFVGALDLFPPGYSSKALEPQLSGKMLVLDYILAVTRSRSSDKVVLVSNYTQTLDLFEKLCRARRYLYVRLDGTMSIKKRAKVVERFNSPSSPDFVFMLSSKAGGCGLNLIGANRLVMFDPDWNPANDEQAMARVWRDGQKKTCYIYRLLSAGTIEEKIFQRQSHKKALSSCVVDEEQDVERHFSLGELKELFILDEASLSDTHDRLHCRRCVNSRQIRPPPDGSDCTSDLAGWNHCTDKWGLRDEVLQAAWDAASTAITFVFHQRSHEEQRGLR
EWS-Fli inh = blocks EWS/Fli oncoprotein-driven transcription; A673 NR0B1-luciferase reporter, viability-normalised; inhibition, % at 12.6 µM; 0.67% of 350,000 active;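 active means mean inhibition of at least 50% after viability correction, with every replicate also passing that limit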;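 further: firefly luciferase signal divided by Alamar Blue viability fluorescence both relative to DMSO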
LGR2 antag = Drosophila LGR2 receptor signaling inhibition; 0.35% of 380,000 active; HEK293 LGR2, CRE-luciferase, bursicon-stimulated, 4 h; inhibition, % at 9.99 µM; AID 720647;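 active means drop in luminescence signal, shown as inhibition above about 50% in the replicate tests, limit read from the data, passing the limit was not always enough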;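 further: agonist challenge used bursicon conditioned medium at about half maximal strength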
CFTR F508del cor = correctors of CFTR F508del function in bronchial epithelial cells. CFBE cells, YFP halide quenching; stimulated with forskolin plus potentiator P3; % fluorescence drop versus neutral controls. activity (quench increase), % at 7.58 µM. 0.36% of 350,000 active. AID 720511;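 active means mean added fluorescence quench of at least 8% versus neutral control, with both replicates also reaching 8%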;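 further: cells transiently co-express mutant CFTR-F508del with the halide-sensitive YFP; corrector assay measuring rescue of mutant channel to the surface after 24 h compound exposure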
Each line names hits and unclear results; the compound was inactive in the other large screens; ! = not confirmed by another sample.

c1ccc2c(c1)[IH]c1ccccc1-2	RAD54 inh 51.9
Cc1ccc(/C=C2\C(=O)NC(=S)N(c3ccccc3F)C2=O)s1	LGR2 antag 87.6 (no result: RAD52 inh, RAD54 inh, EWS-Fli inh, CFTR F508del cor)
C=C1C(=O)O[C@@H]2C[C@@H](C)[C@@H]3C=CC(=O)[C@@]3(C)[C@@H](O)[C@H]12	EWS-Fli inh 58.4, LGR2 antag 101.7, CFTR F508del cor 12.9
COc1ccccc1CCNC1CCC(C)CC1 (centres undefined)	none (no result: RAD52 inh, RAD54 inh, EWS-Fli inh, CFTR F508del cor)
CC(O)C1C=CC=CC(=O)OC2CC3OC4C5OC5(C)CCC4(COC(=O)C4OC4(C)C(O)CO1)C2(C)C31CO1 (centres undefined)	LGR2 antag 101.2 (no result: RAD54 inh)
CC1CCCN(c2ccc(C(=O)N3CCC4(CC3)OCCO4)cc2[N+](=O)[O-])C1 (centres undefined)	none
CN1CCN2c3ccccc3CC3(C(=O)N(C)C(=O)N(C)C3=O)C2C1 (centres undefined)	none (no result: RAD54 inh)
CC(=O)OC(C)(C)/C=C/C(=O)C(C)(O)C1[C@H](O)C[C@@]2(C)C3CC=C4C(CC[C@@H](O)C4(C)C)[C@]3(CO)C(=O)C[C@]12C (some centres undefined)	LGR2 antag 73.2
O=C(NC[C@H]1CC[C@H]2[C@H](CN2Cc2cccnc2)O1)C1CC1	none (no result: GSIS activator, RAD54 inh, LGR2 antag)
C[C@H]1CCCC(=O)CCC/C=C/c2cc(O)cc(O)c2C(=O)O1	none (no result: GSIS activator)
CCOC(=O)[C@]12Cc3cc(C)ccc3[C@H]1N(C1CCCCC1)C(=O)c1cc(OC)ccc12	LGR2 antag 68.4 (no result: RAD54 inh)
N#CC(C#N)=Cc1ccc(N2CCOCC2)cc1	none
COC(=O)C1C2CC[C@@H](CC1OC(=O)c1ccccc1)N2 (some centres undefined)	none (no result: RAD52 inh, GSIS activator, EWS-Fli inh, LGR2 antag, CFTR F508del cor)
CC(=O)Nc1ccc([As](=O)(O)c2ccc([N+](=O)[O-])cc2)cc1	none (no result: RAD54 inh)
COc1ccccc1CN1CCNCC1	none
O=C(c1cccc2ccccc12)C1CCCN(Cc2ccon2)C1 (centres undefined)	GSIS activator 40.4
C/C=C/c1ccc(C2[C@H]3CNC[C@@H]2N3Cc2ccccn2)cc1 (some centres undefined)	none (no result: RAD52 inh, RAD54 inh)
CC(=O)OC[C@]12CCC(C)=C[C@H]1O[C@@H]1[C@H](O)[C@@H](OC(C)=O)[C@@]2(C)[C@]12CO2	EWS-Fli inh 55.5, LGR2 antag 103.9
COc1cc([C@@H]2c3cc4c(cc3[C@@H](OC)[C@H]3COC(=O)[C@H]23)OCO4)cc(OC)c1O	EWS-Fli inh 62.6, CFTR F508del cor 9.3
CCN(CC)c1ccc(N=Cc2c(O)n(Cc3ccccc3)c(=O)[nH]c2=O)cc1	GSIS activator 41.1 (no result: RAD52 inh, EWS-Fli inh, CFTR F508del cor)
Nc1ccc(Cl)c(Cl)c1	CFTR F508del cor 12.3
COc1cccc(N2C(=O)/C(=C/c3ccc(C)o3)C(=O)NC2=S)c1	none
CCOc1ccc(-c2cc(C)[n+](CCO)c(-c3ccc(OCC)cc3)c2)cc1	none
CCOCCCn1c(N)c(C(=O)Nc2sc3c(c2C(=O)OC)CCCC3)c2nc3ccccc3nc21	none (no result: RAD52 inh, GSIS activator, EWS-Fli inh, LGR2 antag, CFTR F508del cor)
COc1nc(C)nc(NC(=O)NS(=O)(=O)c2ccccc2Cl)n1	CFTR F508del cor 13.8 (no result: GSIS activator)
COC(=O)C1=C(c2c(C)noc2C)C[C@@H]2CC[C@H]1N2C(=O)NC1Cc2ccccc2C1	none (no result: GSIS activator)
CCOC(=O)[C@]12Cc3cc(OC)ccc3[C@H]1N(C1CCCCC1)C(=O)c1cc(OC)ccc12	GSIS activator 325.1, LGR2 antag 51.4 (no result: RAD54 inh)
COc1ccc(-n2nnnc2C(CCc2ccccc2)N2CCC(n3c(=O)[nH]c4ccccc43)CC2)cc1 (centres undefined)	LGR2 antag 101.5
C/C=C(\C)C(=O)N[C@@H](c1ccccc1)[C@@H](O)C(=O)O[C@H]1C[C@@]2(O)[C@@H](OC(=O)c3ccccc3)C3[C@](C)(C(=O)[C@H](O)C(=C1C)C2(C)C)[C@@H](O)C[C@H]1OC[C@@]31OC(C)=O (some centres undefined)	EWS-Fli inh 57.3
CCCCCN1C(=O)c2ccccc2[C@@]2(C(=O)OCC)Cc3cc(OC)ccc3[C@@H]12	LGR2 antag 64.5 (no result: RAD54 inh)
CN(CC(=O)Nc1ccccc1-c1ccccc1)C1CCCCC1	none (no result: RAD52 inh, GSIS activator, EWS-Fli inh, LGR2 antag, CFTR F508del cor)
CCNc1nc(Cl)nc(NC(C)C)n1	GSIS activator 71.4 (no result: RAD52 inh, RAD54 inh, EWS-Fli inh, CFTR F508del cor)
CCCCn1c(O)c(C(C)=NCc2cccnc2)c(=O)[nH]c1=O	none
O=c1[nH]c2ccccc2n1C1CCN(C(CCc2ccccc2)c2nnnn2-c2ccc3c(c2)OCCO3)CC1 (centres undefined)	LGR2 antag 92.2
CCOC(=O)[C@]12Cc3cc(C)ccc3[C@H]1N(Cc1ccccc1)C(=O)c1ccccc12	none
CCCCn1c(O)c(/C=C2/C=CC=N2)c(=O)[nH]c1=O	GSIS activator 55.7
O=C1NC(=S)N(c2ccc(Br)cc2)C(=O)/C1=C/N1CCN(C(=O)c2ccco2)CC1	none (no result: RAD54 inh)
Cc1ccc(N)cc1Cl	none
CCOc1ccc(-c2cc(C)[n+](CCc3ccc(OC)c(OC)c3)c(-c3ccc(OCC)cc3)c2)cc1	EWS-Fli inh 51.1
N#CC(C#N)=NNc1ccc(-n2ccc(C(F)(F)F)n2)cc1	LGR2 antag 78.4
Fc1ccccc1CN1CCN(c2ccc(Cl)cc2)CC1	none
CC[C@H]1CN2CCC1C[C@H]2[C@H](O)c1ccnc2ccc(OC)cc12 (some centres undefined)	CFTR F508del cor 9.8 (no result: GSIS activator, LGR2 antag)
CC(C)COC(=O)c1ccccc1C(=O)OCC(C)C	none
CCOC(=O)C1C(OC(=O)c2ccccc2)CC2CCC1N2C (centres undefined)	GSIS activator 41.2
CC1=NCCc2c1[nH]c1cc(O)ccc21	CFTR F508del cor 31.7
CCC(c1nnnn1-c1ccc(OC)cc1)N1CCC(n2c(=O)[nH]c3ccccc32)CC1 (centres undefined)	none
Cc1[nH]c2ccc(OC(F)(F)F)cc2c1CCNCc1ccc(Cl)cc1	GSIS activator 213.8
Cc1cccc(CSc2nc3c(cc2C#N)CN(C)CC3)c1	none
COc1ccc(-c2nc3ccccc3c(=O)n2-c2cccnc2)cc1	none (no result: RAD52 inh, GSIS activator, EWS-Fli inh, LGR2 antag, CFTR F508del cor)
CC[C@H]1CN2CCC1C[C@@H]2[C@@H](O)c1ccnc2ccc(OC)cc12 (some centres undefined)	none

Bioassay records as filed in PubChem.
